Assay results from PubChem BioAssay AID1578 (Sanford-Burnham Center for Chemical Genomics, 2009).
The campaign covered roughly 290,000 compounds. About 3,000 (1%) were called active. The full list was thinned out, with actives kept by preference. Values without a mark were called inactive. Rule as the data show it: active = inhibition mostly above about 36% (no sharp cut-off); inactive = mostly below about 34%.

Test: inhibition of NOD1-driven NF-kB reporter – cell-based, luminescence, uHTS, primary screen (AID 1578);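 also: HEK-293T reporter cells stimulated with the NOD1 agonist gamma-tri-DAP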
Details: NOD1-driven NF-kB luciferase reporter cells, at 4 µM, active compounds read high

SMILES | inhibition
C(=N\n1c2ccccc2c2ccccc21)/c1ccccc1 | 6.6%
O=C(O)C(Cc1ccccc1)N1C(=O)/C(=C/c2ccccc2)SC1=S (stereo not given) | 40.1%
CCc1ccccc1NC(=O)CCC(=O)N1CCSc2ccccc21 | -3%
COc1ccc(N2CCN(C(=O)c3oc4ccccc4c3NC(=O)Cc3cccc(OC)c3)CC2)cc1 | -28.1%
COc1ccc(CNS(=O)(=O)c2ccccc2Br)cc1 | 3.1%
COC(=O)Cc1csc(NC(=O)CSc2nnc3ccccn23)n1 | -22.5%
CCCn1c(SCC(=O)Nc2nnc(C(C)C)s2)nc2c1c(=O)n(C)c(=O)n2C | 34%
O=C(COC(=O)CCSc1ccccc1)Nc1ccc(F)cc1Cl | -14%
O=C(Nc1ccc(N2CCOCC2)cc1)C1CC(=O)N(c2ccccc2)C1 (stereo not given) | -35.3%
CS(=O)(=O)n1nc(-c2ccccc2)nc1NCc1ccco1 | 57.3% (active)
O=C(Cc1ccccc1)NCCc1cn2ccsc2n1 | -3.8%
CCOC(=O)c1c(/N=C/N(C)C)sc(C=O)c1-c1ccccc1 | -24.2%
O=C(Nc1ccccc1)C1(c2ccccc2)CC1(Cl)Cl (stereo not given) | -28.2%
O=C(COc1ccccc1CNCc1ccccc1)Nc1ccccc1 | -69.5%
CCC(=O)NC(c1cccs1)c1cc(Cl)c2cccnc2c1O (stereo not given) | 32.2%
Cc1ccc(CSC2=NCCN2S(=O)(=O)c2ccccc2)cc1 | -6%
O=C(Cn1c(O)c(/C=C2\C=Nc3ccccc32)sc1=O)N1CCOCC1 | 12.6%
COc1ccc(NC(=O)c2ccc3c(c2)NC(=O)CS3)cc1S(=O)(=O)Nc1ccc(Br)cc1 | 4%
Cc1cccc(NC(=O)Nc2ccc(C#N)cc2)n1 | 62.7% (active)
O=C(CCN1CCN(Cc2ccccc2)CC1)NNC(=O)Cc1ccc(Cl)c(Cl)c1 | -1.2%
COc1ccc(-c2cc(-c3ccccc3)nc(SC(C)C(=O)O)c2C#N)cc1 (stereo not given) | -21.4%
Nc1c(CO)nnn1-c1ccccc1 | 68.7% (active)
COP(=O)(OC)C(Nc1ccc(Cl)cc1)c1ccccc1 (stereo not given) | -7.2%
N#C/C(=C\C=C\c1ccccc1)C(=O)NCc1cccnc1 | 68.7% (active)
CC(=O)/C(C#N)=C1\NC(=O)C(Cc2ccc(C)c(Cl)c2)S1 (stereo not given) | 26.5%
COc1ccc(/C(N)=N/OC(=O)CC2CCCCC2)cc1OC | -10.9%
NC(=O)/C(=C/c1cccnc1)NC(=O)c1ccccc1 | 4.1%
CC(=O)c1c(O)c2ccccc2n(C(C)C)c1=O | 12%
COc1ccc(-c2cc3nc[nH]c(=O)c3s2)cc1 | -1.7%
CC1=Cc2ccccc2C(C#N)N1C(=O)c1ccccc1 (stereo not given) | 31.4%
